Source: PubChem (several laboratories)
Shown are actives, neighbours in structure and some others; about 2.3% of the full set was active somewhere.
SENP8 block-1 = SENP8 protease inhibition; Q96LD8; purified SENP8, Z-RLRGG-aminoluciferin cleavage, luminescence; inhibition, % at 10 µM; 330,000 tested, 1.2% active; AID 2540; in the data active = inhibition above about 50%
Target sequence (Q96LD8 whole entry, looked up): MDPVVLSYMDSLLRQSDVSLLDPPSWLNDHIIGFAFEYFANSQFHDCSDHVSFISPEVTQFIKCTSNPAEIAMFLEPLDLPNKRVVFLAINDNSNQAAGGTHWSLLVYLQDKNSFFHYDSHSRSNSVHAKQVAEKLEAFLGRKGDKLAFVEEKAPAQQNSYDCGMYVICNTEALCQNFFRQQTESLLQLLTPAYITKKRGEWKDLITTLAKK
LGR2 inh = Drosophila LGR2 receptor signaling inhibition. HEK293 LGR2, CRE-luciferase, bursicon-stimulated, 4 h. inhibition, % at 9.99 µM. 380,000 tested, 0.35% active. AID 720647;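 active = drop in luminescence signal, shown as inhibition above about 50% in the replicate tests, limit read from the data, passing the limit was not always enough; inconclusive = probably only some replicates passing the limit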;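 note: agonist challenge used bursicon conditioned medium at about half maximal strength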
SENP7 inh = SENP7 protease inhibition; Q9BQF6; recombinant SENP7, Z-RLRGG-aminoluciferin luminescence, 40 min; inhibition, % at 5 µM; 330,000 tested, 1.5% active; AID 434973;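 active = inhibition above about 50% at the single test dose, limit read from the data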
Target sequence (Q9BQF6 706-1050 limits assumed): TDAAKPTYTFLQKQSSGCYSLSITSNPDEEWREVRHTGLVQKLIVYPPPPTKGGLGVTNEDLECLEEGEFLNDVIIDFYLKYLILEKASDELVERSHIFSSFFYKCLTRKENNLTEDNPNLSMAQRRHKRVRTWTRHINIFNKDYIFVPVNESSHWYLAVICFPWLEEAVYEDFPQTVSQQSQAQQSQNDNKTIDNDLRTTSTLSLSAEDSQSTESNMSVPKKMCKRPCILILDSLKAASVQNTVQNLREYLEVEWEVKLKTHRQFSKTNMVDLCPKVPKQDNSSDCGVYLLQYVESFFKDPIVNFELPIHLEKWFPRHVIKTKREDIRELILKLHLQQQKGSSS
SENP6 block = inhibitors of human SENP6 protease; inhibition, % at 10 µM; Recombinant SENP6 catalytic domain, aminoluciferin luminescence; 330,000 tested, 1.8% active; Q9GZR1; AID 2599;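 active = inhibition above about 50% at the single tested dose, limit read from the data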
SENP8 block-2 = inhibitors of human SENP8 protease. 360,000 tested, 0.64% active. inhibition, % at 20 µM. recombinant SENP8, Nedd8 substrate fluorescence. Q96LD8; in the data active = inhibition mostly above about 40%, no sharp cut-off; inactive = mostly below about 27%
HSP90 refold inh = HSP90 refolding inhibition in rabbit reticulocyte lysate | 290,000 tested, 0.91% active | inhibition, % at 5.6 µM | luciferase refolding luminescence, 3 h;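 active = inhibition above the screen-wide mean plus 3 SD, computed separately per campaign, cut at about 16% in these data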;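 note: inhibitors lower the luminescence because luciferase stays unfolded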
Each line names hits and unclear results; the compound was inactive in the other large screens.

CC(=O)N(C1=C(Cl)C(=O)c2ccccc2C1=O)C1CCCCC1	SENP6 block 51.0
COc1ccc(-c2coc3cc(OC)cc(O)c3c2=O)cc1	SENP7 inh 62.6 (no result: LGR2 inh)
CCCn1c(C)cc(C(=O)COC(=O)c2ccc[nH]c2=O)c1C	LGR2 inh 56
N/C(=N/OC(=O)c1cccc([N+](=O)[O-])c1)c1cccc([N+](=O)[O-])c1	none
COc1ccc(NC(=O)Nc2ccc(F)c(F)c2)c(OC)c1	none
c1ccc(-c2cc3cc4c(cc3cn2)OCO4)cc1	SENP8 block-1 80.1, SENP7 inh 89.9, SENP6 block 86.4 (no result: HSP90 refold inh)
O=C(NCc1cccnc1)/C(=C\c1ccc(-c2ccc(Cl)c(Cl)c2)o1)S(=O)(=O)c1ccccc1	LGR2 inh 102.5 (no result: SENP8 block-1, SENP7 inh, SENP6 block)
Cn1nc(-c2ccccn2)nc2c(=O)n(C)c(=O)nc1-2	SENP8 block-1 96.8, LGR2 inh 102.5, SENP7 inh 95.6, SENP8 block-2 93.4, HSP90 refold inh 86.6
COc1ccc(-c2cn(CC[C@@H]3CC[C@@H](NS(=O)(=O)c4ccccc4C)[C@@H](CO)O3)nn2)cc1	none (no result: SENP8 block-1, SENP7 inh, SENP6 block, SENP8 block-2, HSP90 refold inh)
CC(O)CNCCCOc1ccccc1OCc1ccccc1 (stereo not drawn)	HSP90 refold inh 17
CC(/C=C1\SC(=S)N(CCC(=O)Nc2cccc(C(=O)O)c2)C1=O)=C\c1ccccc1	none
O=C(Oc1ccc(Br)cc1C(=S)N1CCCCC1)c1cc([N+](=O)[O-])cc([N+](=O)[O-])c1	SENP8 block-2 43.8 (no result: LGR2 inh)
N/C(=N\OC(=O)c1cccc(Br)c1)c1ccc(Br)cc1	none (no result: LGR2 inh)
Fc1cccc2sc(Nc3nnc(-c4ccco4)o3)nc12	none (no result: LGR2 inh)
O=C(CCN1C(=O)/C(=C/c2ccco2)SC1=S)Nc1ccc(C(=O)O)c(O)c1	none
COc1cc(-n2nc(C)c3c2OC(N)=C(C#N)C3c2ccccc2)c(Cl)c(Br)c1O (stereo not drawn)	HSP90 refold inh 17.2
CC(=O)[C@@H]1[C@@H]2C(=O)N(c3ccc(F)c(Cl)c3)C(=O)[C@@H]2C2c3ccccc3C=CN21 (stereo partly drawn)	none (no result: LGR2 inh, SENP8 block-2)
CNc1nc(-c2ccc([N+](=O)[O-])cc2)cs1	none (no result: LGR2 inh)
C[C@H]1CN([C@@H](C)CO)C(=O)c2cc(C#Cc3ccc(F)cc3)cnc2O[C@H]1CN(C)C(=O)Nc1ccc(F)cc1	none (no result: SENP8 block-1, SENP7 inh, SENP6 block, SENP8 block-2, HSP90 refold inh)
COC1=C(OC)C(=O)C(CCCCCCCCCCO)=C(C)C1=O	HSP90 refold inh 27 (no result: SENP8 block-1, LGR2 inh, SENP7 inh, SENP6 block)
Clc1ccc(/C=N/Nc2nnc(Cl)c3ccccc23)cc1	none
COc1ccccc1-c1cc2nc(-c3ccccc3)cc(N3CCN(C(=O)c4ccco4)CC3)n2n1	LGR2 inh 88.9 (no result: SENP8 block-1, SENP7 inh, SENP6 block, HSP90 refold inh)
C[C@@H]1CN([C@@H](C)CO)C(=O)Cc2cc(NC(=O)Cc3cn(C)c4ccccc34)ccc2O[C@H]1CN(C)S(=O)(=O)c1cccs1	none (no result: SENP8 block-1, SENP7 inh, SENP6 block, SENP8 block-2, HSP90 refold inh)
C[C@@H]1CN([C@@H](C)CO)C(=O)c2cc(-c3ccccc3)cnc2O[C@H]1CN(C)C	none (no result: SENP8 block-1, SENP7 inh, SENP6 block, SENP8 block-2, HSP90 refold inh)
O=C1C(NS(=O)(=O)c2cccs2)=C(N2CCOCC2)C(=O)c2ccccc21	SENP8 block-2 41.5
N#C[C@H]1[C@@H](c2ccc(C3=CCCCC3)cc2)[C@H](CO)N1C(=O)c1ccccn1	LGR2 inh 88 (no result: SENP8 block-1, SENP7 inh, SENP6 block, SENP8 block-2, HSP90 refold inh)
O=C(c1ccccc1)c1ccc(-c2ccc(O)cc2)cc1	SENP8 block-1 51.0, SENP6 block 50.4
CC(=O)[C@H]1[C@H](c2cccc(Cl)c2)C(C#N)(C#N)[C@@H]2c3ccccc3C=CN21	SENP6 block 66.9 (no result: LGR2 inh, SENP8 block-2)
CCN(CC)c1ccc(C2NC(=O)c3ccccc3N2)cc1 (stereo not drawn)	LGR2 inh 87.7 (no result: SENP8 block-1, SENP7 inh, SENP6 block, HSP90 refold inh)
C[C@@H]1CN([C@H](C)CO)C(=O)c2cc(-c3cccc(C#N)c3)cnc2O[C@H]1CN(C)C(=O)C1CC1	none (no result: SENP8 block-1, SENP7 inh, SENP6 block, SENP8 block-2, HSP90 refold inh)
O=c1[nH]c(C(F)(F)F)nc2ccccc12	none (no result: LGR2 inh)
CC=Cc1ccc2n(c1=O)C[C@H]1[C@H](CO)[C@@H](C(=O)NCCC)[C@@H]2N1C(=O)c1ccccc1F (mixture of isomers)	none (no result: SENP8 block-1, SENP7 inh, SENP6 block, SENP8 block-2, HSP90 refold inh)
CC(=O)Nc1cc(NC(C)=O)c(N=Nc2ccccc2)cc1C	none
COc1ccc(-c2nn(-c3ccccc3)cc2C=O)cc1[N+](=O)[O-]	none
Cc1cc2nn(-c3ccc(F)cc3)nc2cc1N	SENP8 block-1 70.5, SENP6 block 76.1 (no result: LGR2 inh)
Cc1nn(-c2nc3ccccc3[nH]2)c(=O)c2ccccc12	LGR2 inh 103, HSP90 refold inh 99 (no result: SENP8 block-1, SENP7 inh, SENP6 block)
CCC(=O)N1CC[C@@H]2[C@H](CO)Nc3ccc(C#Cc4cccc(OC)c4)cc3[C@@H]21	none (no result: SENP8 block-1, SENP7 inh, SENP6 block, SENP8 block-2, HSP90 refold inh)
C[C@H](CO)N1C[C@H](C)[C@H](CN(C)C(=O)C2CCC2)Oc2cc(C3=CCCC3)ccc2S1(=O)=O	none (no result: SENP8 block-1, SENP7 inh, SENP6 block, SENP8 block-2, HSP90 refold inh)
COc1ccc(-c2csc3ncnc(N4CCN(c5ccc(OC)cc5)CC4)c23)cc1	none
COc1cccc(NC(=S)/C(=C(\[O-])c2ccc(C)c([N+](=O)[O-])c2)[n+]2ccccc2)c1	SENP8 block-2 39 (no result: LGR2 inh)
